IL-2 act: qHTS of IL-2 Activators | IL-2 activation reporter assay, cell-based qHTS; stimulated with anti-CD3/CD4/CD28 beads; in transgenic mouse T cells | activation, % (series mostly up to about 46 µM) | 360,000 tested, 0.065% active | AID 652025, 2013; in the data active = activation above about 50%; inconclusive = mostly about 30% to 49%
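Quantitative HTS in unstimulated transgenic mouse T cells, with memory T cells as non-tolerant control and PMA/ionomycin as tolerance-bypass control. Compound pretreatment lasted 60 minutes before 18 h bead stimulation; EGFP/DsRed fluorescence read.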
a7 integrin act: qHTS for Activators of Integrin-Mediated Alleviation for Muscular Dystrophy; Potency, µM (doses to about 38.3 µM), hits mostly activators; alpha7betagal myoblasts, beta-gal FDG fluorescence, 48 h; 350,000 tested, 0.064% active; AID 624291, 2012; also: nearly all actives have a fitted effect of over 60% in size
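Alpha7betagal+/- myoblasts (passage 13) were plated 16-24 hr, then exposed to compounds (1:260 dilution of DMSO stock) for 48 hours at 37C. After MPER lysis, β-galactosidase reporter activity was read as FDG fluorescence (ex 480/em 540) after 30 minutes.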
USP2a inh: qHTS Assay for Inhibitors of Ubiquitin-specific Protease USP2a Using CHOP2 as the Reporter; Ubiquitin carboxyl-terminal hydrolase 2 (Homo sapiens), O75604; USP2 core, Ub-CHOP2 coupled fluorogenic reporter, 485/531; Potency, µM (top dose mostly 38.3 µM), hits mostly inhibitors; 330,000 tested, 0.01% active; AID 463254, 2010
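Deubiquitinase activity read as fluorescence (485/531 nm) after Ub-CHOP2 cleavage activates the enterokinase reporter on its substrate; USP2 core 10nM, Ub-CHOP2 and substrate 25nM each, 30min compound preincubation then 60min RT; data normalized to NEM, curves fitted.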
ClpP mod: qHTS Assay for Activators of ClpP; ATP-dependent Clp protease proteolytic subunit (Bacillus subtilis (strain 168)), P80244; purified B. subtilis ClpP, FRET peptide cleavage, 20 min; Potency, µM (top dose mostly 57.5 µM); 340,000 tested, 1.9% active; active = well fitted falling curve with a large enough effect; inconclusive = small, poorly fitted or top-dose-only effect; inactive = no such curve, though single readings can be large or run the other way; also: the source files actives as falling curves though it sought activators and does not explain the sign; nearly all actives have a fitted effect of over 65% in size
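FRET quenching reversal measured ClpP activation: 10 microg/mL B. subtilis ClpP at pH 8 with the FRET-FV decapeptide, read at 430 nm after 320 nm excitation. The 20-min minus 0-min signal was scaled between DMSO/no-enzyme wells and ADEP (5.8 microM final).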
PKM2 act: qHTS Assay for Activators of Human Muscle isoform 2 Pyruvate Kinase; Pyruvate kinase PKM (Homo sapiens), P14618; 260,000 tested, 0.34% active; purified PKM2, Kinase-Glo ATP luminescence, activation; response scale: 0% is enzyme alone, no compound; Potency, µM (doses to about 57.5 µM), hits mostly activators; AID 1631, 2009; also: nearly all actives have a fitted effect of over 55% in size
Target sequence (P14618 whole entry, looked up, canonical isoform): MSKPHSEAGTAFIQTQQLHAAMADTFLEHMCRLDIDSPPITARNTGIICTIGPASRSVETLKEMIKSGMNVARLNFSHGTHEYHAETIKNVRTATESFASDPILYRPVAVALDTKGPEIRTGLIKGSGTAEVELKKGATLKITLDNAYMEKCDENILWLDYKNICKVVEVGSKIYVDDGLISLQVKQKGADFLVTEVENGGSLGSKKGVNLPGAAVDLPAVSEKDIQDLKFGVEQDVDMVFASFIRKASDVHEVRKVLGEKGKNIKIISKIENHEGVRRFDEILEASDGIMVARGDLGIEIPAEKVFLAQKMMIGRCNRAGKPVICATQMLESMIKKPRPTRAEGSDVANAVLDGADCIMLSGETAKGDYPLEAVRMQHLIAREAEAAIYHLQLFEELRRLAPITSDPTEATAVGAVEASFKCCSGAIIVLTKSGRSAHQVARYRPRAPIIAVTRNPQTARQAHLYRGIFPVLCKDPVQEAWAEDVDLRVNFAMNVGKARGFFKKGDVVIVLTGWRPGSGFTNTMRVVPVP
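ATP formation by purified human PK-M2, quantified via coupled luciferase luminescence after 1 h at room temperature with 0.1 mM ADP and 0.5 mM PEP final.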
Pin1 inh: qHTS Assay to Find Inhibitors of Pin1; Peptidyl-prolyl cis-trans isomerase NIMA-interacting 1 (Homo sapiens), Q13526; Pin1 FP peptide displacement, HiFluor488, 10 min; Potency, µM (series often up to 115 µM), hits mostly inhibitors; 390,000 tested, 0.009% active; active = well fitted inhibition curve with a large enough effect in the polarisation, with a control signal flat, not every such curve was filed as active; inconclusive = small, poorly fitted or top-dose-only effect, or effect the other way, or a change in a side signal; inactive = no such curve, though single readings can be large or run the other way; the % refers to the polarisation
Target sequence (Q13526 whole entry, looked up): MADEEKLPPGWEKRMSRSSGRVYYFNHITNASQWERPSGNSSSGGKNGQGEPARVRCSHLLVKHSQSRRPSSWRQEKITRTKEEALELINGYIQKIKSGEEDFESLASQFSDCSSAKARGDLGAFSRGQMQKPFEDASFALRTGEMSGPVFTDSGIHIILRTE
A number is an active result; i = inactive; ? = inconclusive; nt = not tested or not shown; [ ] = dose if it differs, or a comment. Compounds with a hit are over-represented: about 1.9% of the library has one in this group of screens. Unless noted, calls follow the shape of the dose curve; as a rule, active = well fitted curve in the direction sought with a large enough effect; inconclusive = small, poorly fitted or top-dose-only effect, or another doubt; inactive = no such curve, though single readings can be large; an effect the other way counts as inactive or inconclusive.

SMILES	IL-2 act	a7 integrin act	USP2a inh	ClpP mod	PKM2 act	Pin1 inh
Cc1nc(Sc2nnnn2C2CC2)c2c(-c3ccccc3)csc2n1	nt	nt	nt	i	nt	nt
Cc1ccc2nc(SCC(=O)N3CCCC3)nc(=O)n2c1	i	i	i	25µM	nt	i
CN1C(=O)Cc2cc(S(=O)(=O)NCc3c(F)cccc3Cl)ccc21	i	i	i	nt	14µM	i
Cc1nnc2c3ccccc3nc(Nc3cccc(O)c3)n12	nt	nt	nt	i	nt	i
N#C/C(=C/c1cn(-c2ccccc2)nc1-c1cccc(OCc2ccccc2)c1)C(=O)NCCCn1ccnc1	i	i	i	?	i	?
CCOC(=O)C1CCN(C(=O)COC(=O)c2nc3nc(C)cc(C)n3n2)CC1	i	i	i	i	nt	i
O=C(Cc1ccccc1[N+](=O)[O-])NCc1ccc2c(c1)OCO2	i	i	i	31.6µM	i	i
COc1cc(/C=C/C(=O)OCC(=O)Nc2ccc(C)cc2[N+](=O)[O-])ccc1O	i	i	i	i	18µM	i
COc1ccccc1NS(=O)(=O)c1cc(NC(=O)C(C)C)ccc1N1CCCCC1	i	i	i	i	i	i
COC(=O)c1ccc2nc(Nc3nc4ccc(F)cc4s3)sc2c1	i	i	i	18µM	i	i
O=C(Nc1ccc(Oc2cccnc2)cc1)c1ccccc1Cl	i	10µM	i	nt	i	i
CN1CCN(c2ncnc3c2[nH]c2ccc(F)cc23)CC1	i	i	i	28µM	i	i
O=C(Nc1ncc2c(n1)-c1ccccc1OC2)c1ccc(F)cc1	i	i	i	nt	i	i
Cc1ccc(S(=O)(=O)N2CCCCC2)cc1NC(=O)c1cncc(Br)c1	i	i	i	11µM	nt	i
COc1ccc(N(Cc2ccccc2)C(=O)c2nc(S(C)(=O)=O)ncc2Cl)cc1	nt	nt	nt	i	nt	i
O=C(Nc1cccc(S(=O)(=O)N2CCCCCC2)c1)c1cncc(Br)c1	i	i	i	i	nt	i
CC(C)CC1NC(=O)N(CC(=O)NC2CCCc3ccccc32)C1=O (stereo unspecified)	i	?	i	28.2µM	i	i
COc1ccccc1NS(=O)(=O)c1cc(NC(=O)c2ccc(NC(C)=O)cc2)ccc1N1CCOCC1	i	i	nt	i	nt	?
CCOC(=O)CCCSc1nc(-c2ccc3c(c2)OCO3)cc(C(F)(F)F)c1C#N	i	i	i	15.8µM	i	i
Cc1[nH]nc2c1-c1nc3ccccc3nc1C(C)(C)C2	i	i	i	14µM	i	i
CC(C)c1cccc2c([Si](C)(C)C)c3c(nc12)-c1cccc(=O)n1C3	nt	nt	nt	nt	i	nt
Cc1ccc2nc(SCC(=O)Nc3cccc(S(=O)(=O)N(C)C)c3)[nH]c2c1	i	i	i	i	i	i
Clc1ccccc1-c1nnc2sc(-c3ccc4c(c3)OCO4)nn12	i	i[7.66 µM]	i	32µM	i	i
O=C1CC(c2nc3ccccc3n2Cc2c(F)cccc2Cl)CN1c1cccc(C(F)(F)F)c1 (stereo unspecified)	nt	nt	nt	i	nt	i
O=C(CCn1c(=O)[nH]c2ccsc2c1=O)N1CCc2ccccc2C1	i	i	i	i	i	i
SMILES	IL-2 act	a7 integrin act	USP2a inh	ClpP mod	PKM2 act	Pin1 inh
C(=N\n1cnnc1)/c1nc2ccccc2[nH]1	i	i	i	16µM	i	i
C=CCN1c2ccccc2[C@]23C[C@@H](C(=O)OC)N(S(=O)(=O)CCCC)C2=NC(C(=O)OC)=C(C(=O)OC)[C@H]13	nt	nt	nt	nt	i[11.5 µM]	nt
CCCCn1nc(NC(=O)CCC)c2cc3cc(OC)ccc3nc21	i	i	i	32µM	nt	i
Fc1ccc2[nH]c3c(N4CCc5ccccc5C4)ncnc3c2c1	i	i	i	nt	i	i
O=S(=O)(Nc1cccc(-c2cn3cccnc3n2)c1)c1ccccc1	i	i	i	i	i	i
COC(=O)C(C(C)C)N1CC(=O)c2ccccc2S1(=O)=O (stereo unspecified)	nt	nt	nt	nt	nt	i
O=C(OCC#CCSc1nnc(-c2cccc3ccccc23)o1)c1sc(Cl)c(Cl)c1Cl	nt	nt	nt	nt	nt	i
Cc1ccc(N(C)S(=O)(=O)c2ccc3c(c2)CCC(=O)N3)cc1C	nt	nt	nt	nt	nt	i
O=C(Nc1ccc(Cl)cc1Cl)[C@@H]1CC=C[C@@H]2CCN(C3CCCCC3)C(=O)[C@@H]21	nt	nt	nt	i	nt	nt
Oc1ccccc1-c1nc(-c2cccs2)c(-c2cccs2)[nH]1	nt	nt	nt	14µM	nt	i
CCCCCn1c(=O)[nH]c2cc(C(=O)NCCCN3CCCCC3)ccc2c1=O	i	i	i	28.2µM	i	i
COc1cccc(/C=C/c2cnc3ccccc3n2)c1OC	nt	nt	nt	i	nt	nt
Cc1ccc(-c2nc3cccnc3s2)cc1NC(=O)C(C)C	nt	nt	nt	?	nt	i
Cc1cc(C)n(-c2ccc(C(=O)OCc3nnc(-c4ccccc4)o3)cc2)n1	i	i	i	35.5µM	i	i
Cc1cc(C)n2nc(C(=O)NCc3ccccc3)cc2n1	i	i	i	25µM	i	i
CCCn1c(=NC(=O)c2ccco2)c(C(=O)OCC)cc2c(=O)n3ccccc3nc21	i	i	i	18µM	i	i
Cc1c(Cc2ccccc2)c(=O)n2c([nH]c3ccccc32)c1C#N	i	i	i	i	i	?
COc1ccccc1CNC(=O)c1cnc2sc(N3CCCCC3)nn2c1=O	nt	nt	nt	i	nt	i
CCOc1ccccc1N(CC(=O)NC(C)(C)C)C(=O)c1ccc(CN2CCOCC2)o1	i	i[7.66 µM]	?	i	i	i
Cc1c(F)cccc1NS(=O)(=O)c1ccc(OCCNS(C)(=O)=O)cc1	i	i	i	nt	6.3µM	i
Brc1ccc(NCc2cccc3ccccc23)nc1	i	i	i	i	i	i
CC(C)CCn1c(=O)c2sccc2n2c(CCCC(=O)NC3CCC(C)CC3)nnc12 (stereo unspecified)	nt	nt	nt	i	nt	i
CC(CNC(=O)Cn1c(-c2cccs2)cc2cc(Cl)ccc21)c1ccccc1 (stereo unspecified)	nt	nt	nt	25µM	nt	i
[O-][N+]12CCCc3cccc(c31)CCC2	nt	nt	nt	i	nt	nt
CCOc1ccc(CCNC(=O)Cn2c(-c3cccs3)cc3ccccc32)cc1OCC	nt	nt	nt	8.9µM	nt	i
SMILES	IL-2 act	a7 integrin act	USP2a inh	ClpP mod	PKM2 act	Pin1 inh
C=CCn1c(O)c(N=NC(=S)Nc2ccc(OC)cc2)c2ccccc21	i	i	i	22µM	i	i
COc1ccc(C2c3[nH]c4ccc(OC)cc4c3CCN2C(=O)Nc2ccccc2)cc1 (stereo unspecified)	nt	nt	nt	i	nt	i
CS(=O)(=O)c1ccccc1NC(=O)COc1ccccc1C(=O)Nc1ccccc1	nt	nt	nt	i	nt	nt
COc1cccc(CNC(=O)N2CCN(S(=O)(=O)c3ccc(Cl)cc3)CC2)c1	i	i	i	nt	14.1µM	i
COC(=O)c1ccc(Sc2ccc(Cl)cc2)c(N)c1	i	i	i	25µM	i	i
Cc1ccc(NC(=O)c2cnn3c2NC(=C2CC2)C=C3C(F)F)cc1C	nt	nt	nt	i	nt	nt
COC(=O)c1ccc(C(=O)OC)c(NC(=O)COC(=O)C2CCC(C(C)(C)C)CC2)c1 (stereo unspecified)	i	i	i	28µM	i	i
